# Results filed as inconclusive are left out. Calls of active or inactive are those of the source. Rule for the calls: active = hit-call score of the fitted dose curve at least 0.9, where 1 is the maximum; inconclusive = response in the unintended direction; inactive = score below 0.9.
# Columns and labels:
# [1] = TOX21_p53_BLA_p2_viability: Viability Assessment in the Tox21 HCT-116 p53 Agonism Beta-lactamase Assay, Phase 2 (AID 2283591);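 note: compound exposure lasted 16 h at 37 °C; actives lower the ATP signal meaning cytotoxicity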
# Summary of the method: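 Cytotoxicity readout: CellTiter-Glo ATP luminescence, 30 min at room temperature, after the beta-lactamase read. Cells were HCT116 exposed 16 h at 37C to compounds pin-transferred at 217-fold dilution from DMSO stocks.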
# [2] = molecular target: Cellular tumor antigen p53 (Homo sapiens) (UniProt P04637); assay: TOX21_p53_BLA_p2_ratio: Tox21 HCT-116 p53 Agonism Beta-lactamase Assay, Ratio, Phase 2 (AID 2283592)
# Sequence of Cellular tumor antigen p53 (Homo sapiens) (P04637 whole entry, looked up): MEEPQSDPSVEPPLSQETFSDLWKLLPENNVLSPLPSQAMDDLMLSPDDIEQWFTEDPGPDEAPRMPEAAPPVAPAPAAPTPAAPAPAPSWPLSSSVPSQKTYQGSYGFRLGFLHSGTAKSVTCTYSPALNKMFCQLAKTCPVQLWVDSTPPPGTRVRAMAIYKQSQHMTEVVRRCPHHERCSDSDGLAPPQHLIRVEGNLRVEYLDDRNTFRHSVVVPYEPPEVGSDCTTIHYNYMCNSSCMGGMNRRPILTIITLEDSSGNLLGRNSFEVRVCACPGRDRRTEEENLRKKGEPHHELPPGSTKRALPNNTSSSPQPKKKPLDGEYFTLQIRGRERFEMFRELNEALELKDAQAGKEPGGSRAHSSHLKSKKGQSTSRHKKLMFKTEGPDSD
# Summary of the method: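 Cleaved-to-uncleaved substrate ratio (460 vs 530 nm) measured in HCT116 cells with an inducible beta-lactamase reporter linked to p53 activity. Compounds incubated 16 h at 37C before 2 h room-temperature CCF4-AM loading.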
# [3] = TOX21_p53_BLA_p3_viability: Viability Assessment in the Tox21 HCT-116 p53 Agonism Beta-lactamase Assay, Phase 3 (AID 2283593);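 note: cells exposed to compound for 16 h before reading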
# Summary of the method: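 Cellular ATP was quantified by CellTiter-Glo luminescence, read after 30 min at room temperature. Beforehand, HCT116 cells (4000/well) received compound 5 h post-seeding, 217-fold diluted from DMSO, then incubated 16 h at 37C.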
# [4] = molecular target: Cellular tumor antigen p53 (Homo sapiens) (UniProt P04637); assay: TOX21_p53_BLA_p3_ratio: Tox21 HCT-116 p53 Agonism Beta-lactamase Assay, Ratio, Phase 3 (AID 2283596)
# Summary of the method: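 Cells were seeded at 4000/well, rested 5 h at 37C, then dosed with DMSO compound solutions (217-fold dilution) for 16 h. CCF4-AM substrate was loaded for 2 h at room temperature, and the 460/530 nm emission ratio was fitted for gain of signal versus DMSO.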
# [5] = TOX21_p53_BLA_p4_viability: Viability Assessment in the Tox21 HCT-116 p53 Agonism Beta-lactamase Assay, Phase 4 (AID 2283597);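 note: hits lower the luminescence signal meaning cytotoxicity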
# Summary of the method: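 Viability is taken as cellular ATP: after 16 h compound exposure of HCT116 cells and a 2 h room-temperature CCF4-AM substrate step, CellTiter-Glo reagent is added and luminescence is measured 30 min later.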
# [6] = molecular target: Cellular tumor antigen p53 (Homo sapiens) (UniProt P04637); assay: TOX21_p53_BLA_p5_ratio: Tox21 HCT-116 p53 Agonism Beta-lactamase Assay, Ratio, Phase 5 (AID 2283599)
# Summary of the method: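 Beta-lactamase reporter ratio (blue 460 nm over green 530 nm, 405 nm excitation) after 2 h CCF4-AM loading, in HCT-116 cells exposed 16 h at 37 C to compounds pinned at 217-fold dilution. Increases relative to DMSO baseline scored.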
# [7] = TOX21_p53_BLA_p5_viability: Viability Assessment in the Tox21 HCT-116 p53 Agonism Beta-lactamase Assay, Phase 5 (AID 2283600)
# Summary of the method: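 Viability is taken from cellular ATP content, measured by luciferase luminescence in the same wells after the beta-lactamase ratio read. Cells are seeded at 4000 per well and exposed to DMSO-dissolved compounds, diluted 217-fold, for 16 h.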
# [8] = molecular target: Cellular tumor antigen p53 (Homo sapiens) (UniProt P04637); assay: TOX21_p53_BLA_p4_ratio: Tox21 HCT-116 p53 Agonism Beta-lactamase Assay, Ratio, Phase 4 (AID 2283601)
# Summary of the method: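 Signal is the blue/green (460nm/530nm) ratio of cleaved versus uncleaved CCF4-AM substrate, read after 2 h substrate loading. Cells were HCT116 carrying the p53-responsive beta-lactamase reporter, dosed 16 h at 37C, 5% CO2; CellTiter-Glo measured in parallel.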
# [9] = STM_H9_OrnCyssISnorm_ratio: Stemina devTOX quickPredict H9 human embryonic stem cell (hESC)-based Assay for Ornithine (ORN):Cystine (CYSS) Ratio (AID 2283714)
# Summary of the method: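 Ratio of internal-standard-normalized ornithine to cystine, measured by UPLC-HRMS in spent media from the last 24 h. H9 cells kept pluripotent, dosed 72 h with daily media and compound renewal; DMSO 0.1% serves as baseline.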
# [10] = STM_H9_NormalizedViability: Cytotoxicity Assessment at 120 hours in the Stemina devTOX quickPredict H9 human embryonic stem cell (hESC)-based Assay (AID 2283784)
# Summary of the method: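 Viability endpoint: background-corrected CellTiter-Fluor RFU expressed relative to the 0.1% DMSO mean on each plate. Undifferentiated H9 cells were treated with daily re-dosing and media change, and loss of signal was fitted.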
# [11] = CCTE_Harrill_HTTr_CellCount_MCF7: CCTE's Cell Proliferation Assessment for the High-Throughput Transcriptomics (HTTr) Platform, Harrill Lab (AID 2284012);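 note: cells exposed to compound for six hours; intended direction is loss of nuclei count meaning fewer cells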
# Summary of the method: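 Cell count from high-content imaging of Hoechst-labeled nuclei serves as viability/growth readout. Chemicals were applied to MCF-7 cells in eight concentrations for six hours, with fitting in both directions relative to DMSO.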
Structure (SMILES),outcome [1],outcome [2],outcome [3],outcome [4],outcome [5],outcome [6],outcome [7],outcome [8],AC50 [2],AC50 [4],AC50 [6],AC50 [8],AC50 [9],AC50 [10],outcome [11]
COc1ccc2c3c1O[C@H]1[C@@H](O)C=C[C@H]4[C@@H](C2)NCC[C@@]341,inactive,inactive,inactive,inactive,inactive,inactive,inactive,inactive,,,,,,,
O=c1ccc2cc(O[C@@H]3O[C@H](CO)[C@@H](O)[C@H](O)[C@H]3O)c(O)cc2o1,inactive,,inactive,,inactive,,inactive,,10.3 µM (active),12 µM (active),10.3 µM (active),10.9 µM (active),,,
O=[N+]([O-])c1ccc([As](=O)(O)O)cc1,inactive,inactive,inactive,inactive,inactive,inactive,inactive,inactive,,,,,,,
CCOC(=O)NC(C)(C)Cc1ccc(Cl)cc1,inactive,inactive,inactive,inactive,inactive,inactive,inactive,inactive,,,,,,,
Nc1ccncc1,inactive,inactive,inactive,inactive,inactive,inactive,inactive,inactive,,,,,,,
CCCCCl,inactive,inactive,inactive,inactive,inactive,inactive,inactive,inactive,,,,,,,
Oc1ccc2[nH]cc(CCCCN3CC=C(c4ccccc4)CC3)c2c1,inactive,inactive,inactive,inactive,inactive,inactive,inactive,inactive,,,,,,,
CC(C)(O)[C@@H]1[C@H]2OC(=O)[C@@H]1[C@]1(O)C[C@H]3O[C@]34C(=O)O[C@H]2[C@]14C (tested in a mixture with another compound),inactive,inactive,inactive,inactive,inactive,inactive,,inactive,,,,,,,
O=CC=Cc1ccccc1,inactive,inactive,inactive,inactive,inactive,inactive,inactive,inactive,,,,,83.9 µM (active),93.6 µM (active),inactive
CC(C)CC(C)N (centres undefined),inactive,inactive,inactive,inactive,inactive,inactive,,inactive,,,,,,,
CC(O)CN1CCN(CC(=O)[O-])CCN(CC(=O)[O-])CCN(CC(=O)[O-])CC1.[Gd+3] (centres undefined),inactive,inactive,inactive,inactive,inactive,inactive,inactive,inactive,,,,,,,
